In ChEMBL document CHEMBL4513141, “CO-ADD screening of NIH (USA) - Clinical Collection” (2021):
Results with a measured potency or affinity are listed apart.

System: Cryptococcus neoformans
Conditions: Concentration 20 uM; ASSAY_TEST Inhibition of Fungal Growth; detection method Resazurin; Absorption (OD600-OD570); plate type 384well; NBS; CORNING #3640

SMILES	Inhibition [%]
Nc1nc(O)c2ncn(CCC(CO)CO)c2n1 [PENCICLOVIR]	-9.17
Cc1cccc(Nc2ccccc2C(=O)O)c1C [MEFENAMIC ACID]	2.83
O=C(CCCN1CC=C(n2c(=O)[nH]c3ccccc32)CC1)c1ccc(F)cc1 [DROPERIDOL]	-8.67
O=C(O)COCCN1CCN(C(c2ccccc2)c2ccc(Cl)cc2)CC1 (stereo unspecified) [CETIRIZINE]	-6.19
CC1(C)C[C@@H]1C(=O)N/C(=C\CCCCSC[C@H](N)C(=O)O)C(=O)[O-].[Na+] [CILASTATIN SODIUM]	-1.08
CCC(CO)NCCNC(CC)CO (stereo unspecified)	-1.69
NC(Cc1cc(I)c(Oc2ccc(O)c(I)c2)c(I)c1)C(=O)O (stereo unspecified) [RATHYRONINE]	-1.85
O=c1cnn([C@@H]2O[C@H](CO)[C@@H](O)[C@H]2O)c(=O)[nH]1 [6-AZAURIDINE]	7.24
CC[C@]1(O)C[C@@H]2CN(CCc3c([nH]c4ccccc34)[C@@](C(=O)OC)(c3cc4c(cc3OC)N(C=O)[C@H]3[C@@](O)(C(=O)OC)[C@H](OC(C)=O)[C@]5(CC)C=CCN6CC[C@]43[C@@H]65)C2)C1.O=S(=O)(O)O	-7.42
COC(=O)C1=C(C)NC(C)=C(C(=O)OCC(C)C)C1c1ccccc1[N+](=O)[O-] (stereo unspecified) [NISOLDIPINE]	42.23
Cc1ccc(-c2cc(C(F)(F)F)nn2-c2ccc(S(N)(=O)=O)cc2)cc1 [CELECOXIB]	0.77
CCCNC(C)C(=O)Nc1ccccc1C.Cl (stereo unspecified) [PRILOCAINE HYDROCHLORIDE]	-8.37
Cc1ccc(S(=O)(=O)NC(=O)NN2CCCCCC2)cc1 [TOLAZAMIDE]	-7.48
CC(C)(C)NCC(O)c1ccc(O)c(CO)c1.CC(C)(C)NCC(O)c1ccc(O)c(CO)c1.O=S(=O)(O)O (stereo unspecified) [ALBUTEROL SULFATE]	-3.67
Cl.Clc1ccc2nsnc2c1NC1=NCCN1 [TIZANIDINE HYDROCHLORIDE]	-1.24
COc1ccc(Cl)cc1C(=O)NCCc1ccc(S(=O)(=O)NC(=O)NC2CCCCC2)cc1 [GLYBURIDE]	1.86
